In PubChem BioAssay (EPA / NIEHS):
Records with an inconclusive call do not appear. Some structures have more than one record in an assay (separate samples or runs), and their calls can disagree. Calls of active or inactive are those of the source. How the source made its calls, unless noted: active means hit-call score of the fitted dose curve at least 0.9, where 1 is the maximum; inactive means score below 0.9.

What was measured:
[1] = read-out: Intercellular Adhesion Molecule 1 (ICAM1), ICAM1 (gene 3383); assay: BSK_3C_ICAM1: BioMAP Diversity Plus: 3C Assay for Intercellular Adhesion Molecule 1 (ICAM1) Biomarker Activity (AID 2283003); conditions: primary human endothelial cells (HUVEC); actives raise or lower the signal
Method in brief: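 Primary human umbilical vein endothelial cells in the BioMAP 3C system were exposed to chemicals for 24 h, then ICAM-1 was quantified by ELISA. Activity was fitted bidirectionally against the DMSO negative control baseline.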

[2] = target: human Retinoic Acid Receptor beta (RARb), RARB (gene 5915) (UniProt P10826); assay: ATG_RARb_TRANS: Attagene TRANS-FACTORIAL HepG2 Assay for human Retinoic Acid Receptor beta (AID 2283004; active means hit-call score of the fitted dose curve at least 0.9, where 1 is the maximum)
human Retinoic Acid Receptor beta (RARb), RARB (gene 5915), sequence (P10826 whole entry, looked up, the tested form may be a part): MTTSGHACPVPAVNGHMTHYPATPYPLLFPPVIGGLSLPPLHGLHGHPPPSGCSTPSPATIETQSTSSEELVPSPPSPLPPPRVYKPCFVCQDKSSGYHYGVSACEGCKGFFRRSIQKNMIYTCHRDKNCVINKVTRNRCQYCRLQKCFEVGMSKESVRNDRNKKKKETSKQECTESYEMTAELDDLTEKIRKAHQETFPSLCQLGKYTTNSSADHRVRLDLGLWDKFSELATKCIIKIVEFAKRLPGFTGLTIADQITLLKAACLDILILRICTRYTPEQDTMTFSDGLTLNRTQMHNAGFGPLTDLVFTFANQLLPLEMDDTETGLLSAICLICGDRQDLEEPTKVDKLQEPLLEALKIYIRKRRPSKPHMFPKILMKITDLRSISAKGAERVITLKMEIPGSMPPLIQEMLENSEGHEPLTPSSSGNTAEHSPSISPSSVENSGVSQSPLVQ
Method in brief: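 HepG2 cells transiently transfected with multiplexed GAL4-UAS reporter units expressing chimeric NR–Gal4 fusions; 24 h compound exposure. Reporter mRNA quantified by RT-PCR, 6-FAM labelling, HpaI digestion and capillary electrophoresis; gain-of-signal fitted against DMSO baseline.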

[3] = BSK_3C_Proliferation: Cell Proliferation Assessment in the BioMAP Diversity Plus: 3C Assay (AID 2283006); conditions: primary human endothelial cells (HUVEC);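 on AC50: potency may reflect either rise or fall in cell number versus DMSO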
Method in brief: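 Human umbilical vein endothelial cells were grown sub-confluent and exposed to chemical for 48 h, then fixed with 10% TCA and stained with 0.1% sulforhodamine B; absorbance at 560 nm gave relative cell number, fitted bidirectionally against DMSO baseline.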

[4] = target: Peroxisome proliferator-activated receptor gamma (Homo sapiens) (UniProt P37231); assay: ATG_PPARg_TRANS: Attagene TRANS-FACTORIAL HepG2 Assay for human Peroxisome Proliferator-activated Receptor-gamma (PPARg) (AID 2283007; active means hit-call score of the fitted dose curve at least 0.9, where 1 is the maximum)
Peroxisome proliferator-activated receptor gamma (Homo sapiens), sequence (P37231 whole entry, looked up, the tested form may be a part): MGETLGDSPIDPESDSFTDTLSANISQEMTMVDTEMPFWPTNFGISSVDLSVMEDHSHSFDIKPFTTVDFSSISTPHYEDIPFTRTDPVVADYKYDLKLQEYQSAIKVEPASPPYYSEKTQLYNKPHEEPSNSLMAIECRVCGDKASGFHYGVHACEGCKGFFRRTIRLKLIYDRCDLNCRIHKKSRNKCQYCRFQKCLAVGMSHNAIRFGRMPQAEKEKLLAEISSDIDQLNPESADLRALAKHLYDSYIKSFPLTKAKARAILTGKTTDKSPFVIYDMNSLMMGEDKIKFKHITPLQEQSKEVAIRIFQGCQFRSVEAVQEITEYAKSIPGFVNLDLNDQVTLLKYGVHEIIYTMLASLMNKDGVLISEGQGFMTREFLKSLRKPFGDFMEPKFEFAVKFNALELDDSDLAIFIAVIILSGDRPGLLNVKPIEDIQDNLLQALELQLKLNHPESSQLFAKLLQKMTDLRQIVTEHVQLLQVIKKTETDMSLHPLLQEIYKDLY
Method in brief: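 Transient transfection of HepG2 with GAL4-UAS-driven reporter units; chemical dosing 24 h; total RNA → oligo(dT) RT → PCR with reporter primers → 6-FAM primer extension → HpaI digest 2 h 37 C → capillary electrophoresis. Positive direction vs DMSO.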

[5] = target: Nuclear receptor subfamily 1 group I member 2 (Homo sapiens) (UniProt O75469); assay: ATG_PXR_TRANS: Attagene TRANS-FACTORIAL HepG2 Assay for human Pregnane X Receptor (PXR) (AID 2283008; active means hit-call score of the fitted dose curve at least 0.9, where 1 is the maximum)
Nuclear receptor subfamily 1 group I member 2 (Homo sapiens), sequence (O75469 whole entry, looked up, the tested form may be a part): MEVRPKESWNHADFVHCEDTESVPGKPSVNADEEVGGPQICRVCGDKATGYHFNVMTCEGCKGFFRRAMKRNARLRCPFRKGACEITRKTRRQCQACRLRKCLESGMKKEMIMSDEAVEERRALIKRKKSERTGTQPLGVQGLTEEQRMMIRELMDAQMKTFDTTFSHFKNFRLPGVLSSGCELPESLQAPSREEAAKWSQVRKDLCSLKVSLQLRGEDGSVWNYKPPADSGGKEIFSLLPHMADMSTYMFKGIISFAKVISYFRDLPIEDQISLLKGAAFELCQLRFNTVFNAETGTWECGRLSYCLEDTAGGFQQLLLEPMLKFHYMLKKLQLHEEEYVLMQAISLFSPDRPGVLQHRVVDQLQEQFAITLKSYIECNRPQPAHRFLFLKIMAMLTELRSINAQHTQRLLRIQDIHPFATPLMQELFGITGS
Method in brief: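 Fluorescence intensity of FAM-labelled, HpaI-digested reporter amplicons, separated by capillary electrophoresis, quantifies induction. HepG2 cells with PXR-Gal4 trans-reporter system were exposed 24 h; DMSO defines baseline.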

[6] = target: human RAR-related Orphan Receptor beta (RORb), RORB (gene 6096) (UniProt Q92753); assay: ATG_RORb_TRANS: Attagene TRANS-FACTORIAL HepG2 Assay for human RAR-related Orphan Receptor beta (RORb) (AID 2283010; active means hit-call score of the fitted dose curve at least 0.9, where 1 is the maximum)
human RAR-related Orphan Receptor beta (RORb), RORB (gene 6096), sequence (Q92753 whole entry, looked up, the tested form may be a part): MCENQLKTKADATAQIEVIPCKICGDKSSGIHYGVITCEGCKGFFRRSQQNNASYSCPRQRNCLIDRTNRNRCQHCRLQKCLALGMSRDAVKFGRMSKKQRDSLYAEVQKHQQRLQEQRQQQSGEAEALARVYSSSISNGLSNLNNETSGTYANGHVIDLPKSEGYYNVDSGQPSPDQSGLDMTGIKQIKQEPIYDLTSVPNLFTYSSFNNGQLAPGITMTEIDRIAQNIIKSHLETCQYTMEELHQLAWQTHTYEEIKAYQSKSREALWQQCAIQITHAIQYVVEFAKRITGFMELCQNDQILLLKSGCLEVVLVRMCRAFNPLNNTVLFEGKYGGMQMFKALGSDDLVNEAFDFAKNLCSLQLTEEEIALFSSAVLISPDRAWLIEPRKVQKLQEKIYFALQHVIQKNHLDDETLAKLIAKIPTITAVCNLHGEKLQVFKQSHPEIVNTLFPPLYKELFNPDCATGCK
Method in brief: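 HepG2 cells were transiently transfected with multiplexed GAL4-UAS reporter units expressing chimeric nuclear receptor–GAL4 proteins, then dosed for 24 h. Reporter mRNA was quantified by RT-PCR with fluorescent labelling and capillary electrophoresis; gain of signal was fitted relative to DMSO.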

[7] = target: human RAR-related Orphan Receptor gamma (RORg), RORC (gene 6097) (UniProt P51449); assay: ATG_RORg_TRANS: Attagene TRANS-FACTORIAL HepG2 Assay for human RAR-related Orphan Receptor gamma (RORg) (AID 2283011; active means hit-call score of the fitted dose curve at least 0.9, where 1 is the maximum)
human RAR-related Orphan Receptor gamma (RORg), RORC (gene 6097), sequence (P51449 whole entry, looked up, the tested form may be a part): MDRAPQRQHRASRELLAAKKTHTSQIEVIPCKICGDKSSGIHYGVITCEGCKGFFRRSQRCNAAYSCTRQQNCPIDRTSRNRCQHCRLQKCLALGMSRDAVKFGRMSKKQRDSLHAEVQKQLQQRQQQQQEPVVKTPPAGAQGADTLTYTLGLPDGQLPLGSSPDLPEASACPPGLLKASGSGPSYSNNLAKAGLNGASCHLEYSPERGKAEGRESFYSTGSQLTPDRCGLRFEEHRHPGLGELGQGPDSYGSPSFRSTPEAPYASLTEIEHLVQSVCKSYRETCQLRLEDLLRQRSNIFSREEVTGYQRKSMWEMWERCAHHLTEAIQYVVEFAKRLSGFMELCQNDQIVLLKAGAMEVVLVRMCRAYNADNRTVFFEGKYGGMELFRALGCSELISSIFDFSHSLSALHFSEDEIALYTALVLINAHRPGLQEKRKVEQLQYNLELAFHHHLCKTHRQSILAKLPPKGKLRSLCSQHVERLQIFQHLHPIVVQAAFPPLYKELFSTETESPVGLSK
Method in brief: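 Readout: reporter transcript induction (RT-PCR, fluorescent primer extension, capillary electrophoresis) after 24 h compound exposure of transiently transfected HepG2 cells carrying a RORg-Gal4 chimera and GAL4-UAS reporters; DMSO served as baseline, with increasing signal fitted.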

[8] = target: Retinoic acid receptor RXR-alpha (Homo sapiens) (UniProt P19793); assay: ATG_RXRa_TRANS: Attagene TRANS-FACTORIAL HepG2 Assay for human Retinoid X Receptor alpha (RXRa) (AID 2283012; active means hit-call score of the fitted dose curve at least 0.9, where 1 is the maximum)
Retinoic acid receptor RXR-alpha (Homo sapiens), sequence (P19793 whole entry, looked up, the tested form may be a part): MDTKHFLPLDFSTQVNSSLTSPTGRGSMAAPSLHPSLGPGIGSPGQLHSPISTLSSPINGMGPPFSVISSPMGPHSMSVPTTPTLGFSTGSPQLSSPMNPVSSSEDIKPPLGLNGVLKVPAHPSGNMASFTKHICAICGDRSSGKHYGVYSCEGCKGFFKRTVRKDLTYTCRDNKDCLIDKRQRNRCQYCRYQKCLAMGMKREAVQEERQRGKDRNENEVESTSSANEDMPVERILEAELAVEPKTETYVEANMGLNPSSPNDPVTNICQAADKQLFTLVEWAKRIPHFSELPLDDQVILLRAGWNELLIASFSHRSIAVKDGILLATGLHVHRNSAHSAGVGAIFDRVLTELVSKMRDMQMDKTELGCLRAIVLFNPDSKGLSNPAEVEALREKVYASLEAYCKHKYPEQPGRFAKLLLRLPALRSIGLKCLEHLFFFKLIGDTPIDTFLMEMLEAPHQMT
Method in brief: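 HepG2 cells transiently transfected with multiplexed GAL4-UAS reporter units and chimeric NR-GAL4 fusions, dosed 24 h. Reporter mRNA measured by RT-PCR, FAM labelling, HpaI digestion and capillary electrophoresis; gain-of-signal fitted relative to DMSO baseline.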

[9] = target: human Retinoid X Receptor beta (RXRb), RXRB (gene 6257) (UniProt P28702); assay: ATG_RXRb_TRANS: Attagene TRANS-FACTORIAL HepG2 Assay for human Retinoid X Receptor beta (RXRb) (AID 2283013; active means hit-call score of the fitted dose curve at least 0.9, where 1 is the maximum)
human Retinoid X Receptor beta (RXRb), RXRB (gene 6257), sequence (P28702 whole entry, looked up, the tested form may be a part): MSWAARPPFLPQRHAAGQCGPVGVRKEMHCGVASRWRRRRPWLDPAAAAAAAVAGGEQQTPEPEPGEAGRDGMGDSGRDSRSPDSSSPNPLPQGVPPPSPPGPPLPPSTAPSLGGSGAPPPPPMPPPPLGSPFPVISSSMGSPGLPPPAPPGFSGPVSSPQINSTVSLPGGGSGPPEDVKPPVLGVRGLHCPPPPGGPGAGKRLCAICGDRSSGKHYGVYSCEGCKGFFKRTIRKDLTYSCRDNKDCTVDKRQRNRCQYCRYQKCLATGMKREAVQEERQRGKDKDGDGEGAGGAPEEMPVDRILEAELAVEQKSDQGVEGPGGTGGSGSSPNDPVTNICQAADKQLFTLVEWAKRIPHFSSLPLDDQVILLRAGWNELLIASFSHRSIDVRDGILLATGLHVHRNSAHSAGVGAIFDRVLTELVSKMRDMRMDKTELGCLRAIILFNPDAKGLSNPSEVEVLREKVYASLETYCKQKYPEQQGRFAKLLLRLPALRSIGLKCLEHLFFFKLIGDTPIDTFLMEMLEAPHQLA
Method in brief: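 HepG2 cells transiently transfected with multiplexed reporter units driven by GAL4-UAS and exogenous chimeric NR-Gal4 proteins; treated 24 h. Reporter mRNA measured by RT-PCR, 6-FAM labelling and capillary electrophoresis; gain-of-signal fitted versus DMSO baseline.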

[10] = target: human Thyroid Receptor alpha (THRa1), THRA (gene 7067) (UniProt P10827); assay: ATG_THRa1_TRANS: Attagene TRANS-FACTORIAL HepG2 Assay for human Thyroid Receptor alpha (THRa1) (AID 2283014; active means hit-call score of the fitted dose curve at least 0.9, where 1 is the maximum)
human Thyroid Receptor alpha (THRa1), THRA (gene 7067), sequence (P10827 whole entry, looked up, the tested form may be a part): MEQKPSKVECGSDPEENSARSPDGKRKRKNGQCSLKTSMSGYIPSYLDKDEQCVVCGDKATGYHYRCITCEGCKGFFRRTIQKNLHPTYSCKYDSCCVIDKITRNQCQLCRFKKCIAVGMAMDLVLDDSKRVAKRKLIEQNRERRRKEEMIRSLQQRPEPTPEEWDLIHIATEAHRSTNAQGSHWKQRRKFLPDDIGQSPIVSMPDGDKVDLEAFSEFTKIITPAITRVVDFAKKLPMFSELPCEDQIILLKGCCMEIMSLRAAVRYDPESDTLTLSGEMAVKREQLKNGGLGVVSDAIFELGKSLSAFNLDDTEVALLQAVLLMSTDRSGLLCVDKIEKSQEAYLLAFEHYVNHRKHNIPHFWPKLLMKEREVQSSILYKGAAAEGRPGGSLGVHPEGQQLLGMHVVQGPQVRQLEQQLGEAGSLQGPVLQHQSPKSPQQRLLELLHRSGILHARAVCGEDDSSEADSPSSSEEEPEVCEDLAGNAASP
Method in brief: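 HepG2 cells transiently transfected with multiplexed GAL4-UAS reporter units for exogenous chimeric THRa1-Gal4; reporter mRNA measured 24 h after dosing by RT-PCR, 6-FAM labelling, HpaI digestion and capillary electrophoresis. Gain-of-signal fitted versus DMSO baseline.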

[11] = read-out: E-selectin (Homo sapiens) (UniProt P16581); assay: BSK_3C_Eselectin: BioMAP Diversity Plus: 3C Assay for Eselectin Biomarker Activity (AID 2283015); conditions: primary human endothelial cells (HUVEC); actives raise or lower the signal
Method in brief: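 Primary human umbilical vein endothelial cells (3C system) were dosed with chemical and cell-surface E-selectin measured by ELISA 24 h later. Bidirectional curve fitting used DMSO as negative control and baseline.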

[12] = read-out: Interleukin-1 alpha (IL1a), IL1A (gene 3552); assay: BSK_BE3C_IL1a: BioMAP Diversity Plus: BE3C Assay for Interleukin-1 alpha (IL1a) Biomarker Activity (AID 2283016); conditions: primary human bronchial epithelial cells; actives raise or lower the signal
Method in brief: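 Human primary bronchial epithelial cells (BE3C system) were dosed with compound and IL-1a measured by ELISA 24 h later. Activity was fitted bidirectionally against DMSO baseline; cytotoxicity was tracked in parallel cultures by SRB total-protein staining.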

[13] = read-out: Monocyte Chemoattractant Protein-1 (MCP1), CCL2 (gene 6347); assay: BSK_3C_MCP1: BioMAP Diversity Plus: 3C Assay for Monocyte Chemoattractant Protein-1 (MCP1) Biomarker Activity (AID 2283017); conditions: primary human endothelial cells (HUVEC); actives raise or lower the signal
Method in brief: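 Primary human umbilical vein endothelial cells (3C system) were exposed to test chemical for 24 h, after which MCP-1 was quantified by ELISA. Activity was fitted bidirectionally against DMSO as negative control and baseline.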

[14] = read-out: Monocyte Chemoattractant Protein-1 (MCP1), CCL2 (gene 6347); assay: BSK_4H_MCP1: BioMAP Diversity Plus: 4H Assay for Monocyte Chemoattractant Protein-1 (MCP1) Biomarker Activity (AID 2283018); conditions: primary human endothelial cells (HUVEC); actives raise or lower the signal
Method in brief: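 Human umbilical vein endothelial cells (4H system) dosed with chemical; MCP-1 measured by ELISA 24 h after dosing. Bidirectional curve fitting against DMSO negative control as baseline; parallel SRB total-protein staining tracks overt cytotoxicity.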

[15] = read-out: Human Leukocyte Antigen - DR isotype (HLADR), HLA-DRA (gene 3122); assay: BSK_3C_HLADR: BioMAP Diversity Plus: 3C Assay for Human Leukocyte Antigen - DR isotype (HLADR) Biomarker Activity (AID 2283019); conditions: primary human endothelial cells (HUVEC); actives raise or lower the signal
Method in brief: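 Primary human umbilical vein endothelial cells (3C system) were dosed with compound and cell-surface HLA-DR was quantified by ELISA at 24 h. Activity was fitted bidirectionally against DMSO as negative control and baseline.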

[16] = read-out: Interleukin-8 (IL8), CXCL8 (gene 3576); assay: BSK_3C_IL8: BioMAP Diversity Plus: 3C Assay for Interleukin-8 (IL8) Biomarker Activity (AID 2283020); conditions: primary human endothelial cells (HUVEC); actives raise or lower the signal
Method in brief: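 Primary human umbilical vein endothelial cells (3C system) were exposed to test chemical for 24 h, then IL-8 was quantified by ELISA. Responses were fitted bidirectionally against DMSO vehicle as baseline.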

[17] = read-out: Monokine induced gamma interferon (MIG), CXCL9 (gene 4283); assay: BSK_3C_MIG: BioMAP Diversity Plus: 3C Assay for Monokine induced gamma interferon (MIG) Biomarker Activity (AID 2283021); conditions: primary human endothelial cells (HUVEC); actives raise or lower the signal;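 on AC50: MIG protein level measured by immunoassay in the treated endothelial cultures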
Method in brief: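 Primary human umbilical vein endothelial cells in the 3C system were exposed to chemical for 24 h, after which MIG was quantified by ELISA. Activity was fitted bidirectionally against DMSO as negative control and baseline.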

[18] = target: human Vitamin D Receptor (VDR), VDR (gene 7421) (UniProt P11473); assay: ATG_VDR_TRANS: Attagene TRANS-FACTORIAL HepG2 Assay for human Vitamin D Receptor (VDR) (AID 2283022; active means hit-call score of the fitted dose curve at least 0.9, where 1 is the maximum)
Method in brief: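 HepG2 cells were transiently transfected with multiple GAL4-UAS reporter units, so signal reflects exogenous chimeric receptor-Gal4 activity. After 24 h compound exposure, reporter mRNA was measured by RT-PCR, fluorescent labelling and capillary electrophoresis, fitted for gain of signal versus DMSO.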

[19] = target: human Retinoic Acid Receptor gamma (RARg), RARG (gene 5916) (UniProt P13631); assay: ATG_RARg_TRANS: Attagene TRANS-FACTORIAL HepG2 Assay for human Retinoic Acid Receptor gamma (RARg) (AID 2283009; active means hit-call score of the fitted dose curve at least 0.9, where 1 is the maximum;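 on AC50: AC50 is for reporter induction above DMSO meaning RARg activation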)
human Retinoic Acid Receptor gamma (RARg), RARG (gene 5916), sequence (P13631 whole entry, looked up, the tested form may be a part): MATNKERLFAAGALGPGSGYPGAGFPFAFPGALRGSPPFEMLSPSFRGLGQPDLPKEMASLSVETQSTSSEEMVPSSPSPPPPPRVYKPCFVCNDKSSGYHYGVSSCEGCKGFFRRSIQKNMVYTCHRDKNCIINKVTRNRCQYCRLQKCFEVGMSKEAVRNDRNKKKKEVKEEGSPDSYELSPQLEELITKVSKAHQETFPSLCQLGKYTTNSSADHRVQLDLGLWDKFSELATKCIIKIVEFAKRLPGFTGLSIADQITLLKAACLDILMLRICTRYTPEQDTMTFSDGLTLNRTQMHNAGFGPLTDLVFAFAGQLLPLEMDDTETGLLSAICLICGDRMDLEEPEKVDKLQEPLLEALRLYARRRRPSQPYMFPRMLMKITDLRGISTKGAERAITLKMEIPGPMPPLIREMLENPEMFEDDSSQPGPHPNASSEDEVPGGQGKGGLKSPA
Method in brief: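 HepG2 cells transiently transfected with multiplexed reporter units expressing chimeric RARg-GAL4 and GAL4-UAS-driven reporters; 24 h compound exposure. Reporter mRNA quantified by RT-PCR with fluorescent labelling and capillary electrophoresis; gain-of-signal fitted relative to DMSO baseline.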

[20] = target: Retinoic acid receptor alpha (Homo sapiens) (UniProt P10276); assay: ATG_RARa_TRANS: Attagene TRANS-FACTORIAL HepG2 Assay for human Retinoic Acid Receptor alpha (RARa) (AID 2283005; active means hit-call score of the fitted dose curve at least 0.9, where 1 is the maximum)
Method in brief: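 HepG2 cells transiently transfected with multiple reporter units expressing chimeric RARα-GAL4 fusion, with GAL4-UAS-driven reporters. After 24 h compound exposure, reporter mRNA induction quantified by RT-PCR and capillary electrophoresis with fluorescent labeling; gain-of-signal fitted relative to DMSO control.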

Measured: AC50

E-selectin (Homo sapiens), sequence (P16581 whole entry, looked up): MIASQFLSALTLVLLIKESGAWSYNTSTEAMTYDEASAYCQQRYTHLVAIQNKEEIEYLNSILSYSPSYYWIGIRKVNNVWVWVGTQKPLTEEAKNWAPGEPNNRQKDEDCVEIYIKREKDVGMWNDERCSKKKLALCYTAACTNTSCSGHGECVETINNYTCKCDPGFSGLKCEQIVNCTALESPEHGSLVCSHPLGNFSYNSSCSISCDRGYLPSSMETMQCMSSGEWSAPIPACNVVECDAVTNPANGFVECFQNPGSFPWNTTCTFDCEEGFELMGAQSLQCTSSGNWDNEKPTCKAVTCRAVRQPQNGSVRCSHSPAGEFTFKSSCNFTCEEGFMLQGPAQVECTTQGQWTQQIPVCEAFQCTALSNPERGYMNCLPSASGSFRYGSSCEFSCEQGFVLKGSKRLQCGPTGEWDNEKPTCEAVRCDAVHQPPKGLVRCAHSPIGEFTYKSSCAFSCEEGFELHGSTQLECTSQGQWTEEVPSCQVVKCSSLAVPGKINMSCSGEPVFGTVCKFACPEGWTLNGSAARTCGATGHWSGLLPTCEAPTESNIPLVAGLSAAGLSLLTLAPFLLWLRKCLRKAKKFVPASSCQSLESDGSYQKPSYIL

CCCCCc1ccc(O)cc1
active: [1] 15.9 µM | [3] 10.5 µM | [4] 41.4 µM | [5] 20.7 µM | [9] 33.4 µM | [11] 13.5 µM | [12] 23.8 µM | [13] 20 µM | [14] 9.34 µM | [15] 11.6 µM | [16] 11.3 µM | [17] 34.6 µM
inactive: [2] | [6] | [7] | [8] | [10]

O=C(O)CCC(F)(F)C(F)(F)C(F)(F)C(F)(F)C(F)(F)F
inactive: [1] | [3] | [4] | [5] | [6] | [8] | [9] | [11] | [12] | [13] | [14] | [15] | [16] | [17] | [18]
active: [4] 82.5 µM

O=C1c2ccc(O)c(O)c2C(=O)c2c(O)ccc(O)c21
active: [19] 50 µM | [10] 13.8 µM
inactive: [1] | [2] | [3] | [4] | [5] | [6] | [8] | [9] | [11] | [12] | [13] | [14] | [15] | [16] | [17] | [18]

Oc1cc2ccccc2cc1O
inactive: [1] | [2] | [20] | [3] | [4] | [5] | [19] | [6] | [7] | [8] | [10] | [11] | [12] | [13] | [14] | [15] | [16] | [17]

CCCCc1oc2ccccc2c1C(=O)c1cc(I)c(OCCN(CC)CC)c(I)c1
inactive: [4] | [5] | [19] | [8] | [9]
active: [1] 23.3 µM | [3] 5.66 µM | [11] 24.1 µM | [12] 17.1 µM | [13] 21.6 µM | [14] 15.1 µM | [15] 9.35 µM | [16] 17.7 µM | [17] 25.7 µM | [18] 47.5 µM

Cc1ccc(C(=O)c2ccccc2)cc1
active: [3] 32.1 µM | [4] 100 µM | [5] 19.9 µM | [9] 75.9 µM | [11] 28.2 µM | [13] 4.38 µM | [14] 27 µM | [15] 28.2 µM | [16] 0.0156 µM
inactive: [1] | [6] | [8] | [10] | [12] | [17]

CCCCCCCCCCCCCCC
inactive: [1] | [3] | [7] | [9] | [11] | [12] | [13] | [14] | [15] | [16] | [17]
